Experimental data: PubChem BioAssay (EPA / NIEHS)
Inconclusive results are not listed. Calls of active or inactive are those of the source. How the source made its calls: active means hit-call score of the fitted dose curve at least 0.9, where 1 is the maximum; inconclusive means response in the unintended direction; inactive means score below 0.9.

assay: Tanguay_ZF_120hpf_MORT_legacy: (Legacy) Oregon State University Tanguay Lab 120 Hour Post-fertilization zebrafish Assay for Mortality (AID 2283633);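 on AC50: fitted as increase in binary mortality versus DMSO negative control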
In short: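 Static waterborne exposure from 6 to 120 hpf at 28C of single dechorionated wild-type (5D) embryos per well, 0.64% DMSO final. Death recorded present/absent by brightfield at 24 and 120 hpf.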

SMILES | outcome | AC50
CCCCCOC(=O)COc1cc(N2C(=O)C3=C(CCCC3)C2=O)c(F)cc1Cl | inactive | –
CCSC(=O)N(CC(C)C)CC(C)C | inactive | –
CCC(C)OC(=O)N1CCCCC1CCO (stereo not given) | inactive | –
CCCCCCC(C)OC(=O)COc1nc(F)c(Cl)c(N)c1Cl (stereo not given) | inactive | –
CCCN(CCC)c1c([N+](=O)[O-])cc(C(F)(F)F)c(N)c1[N+](=O)[O-] | inactive | –
COC(=O)c1ccccc1C(=O)O | inactive | –
O=C(O)C1(C(=O)Nc2ccc(Cl)cc2Cl)CC1 | inactive | –
CCCCOC(=O)C(C)Oc1ccc(Oc2ccc(C(F)(F)F)cn2)cc1 (stereo not given) | inactive | –
CCOC(=O)C(C)Oc1ccc(Oc2cnc3cc(Cl)ccc3n2)cc1 (stereo not given) | inactive | –
CCCOC(=O)NCCCN(C)C | inactive | –
CC(C)(C)[C@@H](O)[C@@H](Cc1ccc(Cl)cc1)n1cncn1 | inactive | –
COc1c(Cl)ccc(Cl)c1C(=O)O | inactive | –
C=CCOC(Cn1ccnc1)c1ccc(Cl)cc1Cl (stereo not given) | – | 13.8 µM (active)
CCCN(CCC)C(=O)SCC | inactive | –
CCCCOCCOCCOCc1cc2c(cc1CCC)OCO2 | – | 5.13 µM (active)
S=C([S-])NCCNC(=S)[S-].[Mn+2] | inactive | –
CCCOC(=O)c1ccc(C(=O)OCCC)nc1 | – | 5.38 µM (active)
CCOC(=O)COc1cc(-n2ncc(C(F)(F)F)c(C)c2=O)c(F)cc1Cl | inactive | –
CCOC(=O)NCCOc1ccc(Oc2ccccc2)cc1 | inactive | –
COC(=O)c1ccc(I)cc1S(=O)(=O)NC(=O)Nc1nc(C)nc(OC)n1 | inactive | –
CCCCOC(=O)[C@@H](C)Oc1ccc(Oc2ccc(C(F)(F)F)cn2)cc1 | inactive | –
Cc1nn(C)c(Oc2ccccc2)c1C=NOCc1ccc(C(=O)OC(C)(C)C)cc1 | – | 3.26 µM (active)
OB(O)O | inactive | –
CCOC(=O)C(C)Oc1ccc(Oc2nc3ccc(Cl)cc3o2)cc1 (stereo not given) | inactive | –
COC(=O)CSc1cc(N=c2sc(=O)n3n2CCCC3)c(F)cc1Cl | inactive | –
CCNc1nc(N)nc(Cl)n1 | inactive | –

assay: Tanguay_ZF_120hpf_YSE_legacy: (Legacy) Oregon State University Tanguay Lab 120 Hour Post-fertilization zebrafish Assay for Yolk Sac Edema (AID 2283634);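 on AC50: actives raise the incidence of yolk sac edema above the DMSO baseline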
In short: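 Presence or absence of yolk sac edema was recorded at 120 hpf in surviving larvae. These were wild-type Tropical 5D embryos, chorion removed at 4 hpf, held in static exposure at 28C from 6 hpf with 0.64% DMSO vehicle.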

SMILES | outcome | AC50
CCCCCOC(=O)COc1cc(N2C(=O)C3=C(CCCC3)C2=O)c(F)cc1Cl | inactive | –
CCSC(=O)N(CC(C)C)CC(C)C | inactive | –
CCC(C)OC(=O)N1CCCCC1CCO (stereo not given) | inactive | –
CCCCCCC(C)OC(=O)COc1nc(F)c(Cl)c(N)c1Cl (stereo not given) | inactive | –
CCCN(CCC)c1c([N+](=O)[O-])cc(C(F)(F)F)c(N)c1[N+](=O)[O-] | inactive | –
COC(=O)c1ccccc1C(=O)O | inactive | –
O=C(O)C1(C(=O)Nc2ccc(Cl)cc2Cl)CC1 | – | 32.3 µM (active)
CCCCOC(=O)C(C)Oc1ccc(Oc2ccc(C(F)(F)F)cn2)cc1 (stereo not given) | inactive | –
CCOC(=O)C(C)Oc1ccc(Oc2cnc3cc(Cl)ccc3n2)cc1 (stereo not given) | inactive | –
CCCOC(=O)NCCCN(C)C | inactive | –
CC(C)(C)[C@@H](O)[C@@H](Cc1ccc(Cl)cc1)n1cncn1 | – | 36.1 µM (active)
COc1c(Cl)ccc(Cl)c1C(=O)O | inactive | –
C=CCOC(Cn1ccnc1)c1ccc(Cl)cc1Cl (stereo not given) | – | 1.46 µM (active)
CCCN(CCC)C(=O)SCC | inactive | –
CCCCOCCOCCOCc1cc2c(cc1CCC)OCO2 | – | 28.3 µM (active)
S=C([S-])NCCNC(=S)[S-].[Mn+2] | inactive | –
CCCOC(=O)c1ccc(C(=O)OCCC)nc1 | – | 1.17 µM (active)
CCOC(=O)COc1cc(-n2ncc(C(F)(F)F)c(C)c2=O)c(F)cc1Cl | inactive | –
CCOC(=O)NCCOc1ccc(Oc2ccccc2)cc1 | inactive | –
COC(=O)c1ccc(I)cc1S(=O)(=O)NC(=O)Nc1nc(C)nc(OC)n1 | inactive | –
CCCCOC(=O)[C@@H](C)Oc1ccc(Oc2ccc(C(F)(F)F)cn2)cc1 | inactive | –
Cc1nn(C)c(Oc2ccccc2)c1C=NOCc1ccc(C(=O)OC(C)(C)C)cc1 | inactive | –
OB(O)O | inactive | –
CCOC(=O)C(C)Oc1ccc(Oc2nc3ccc(Cl)cc3o2)cc1 (stereo not given) | inactive | –
COC(=O)CSc1cc(N=c2sc(=O)n3n2CCCC3)c(F)cc1Cl | inactive | –
CCNc1nc(N)nc(Cl)n1 | inactive | –

assay: Tanguay_ZF_120hpf_AXIS_legacy: (Legacy) Oregon State University Tanguay Lab 120 Hour Post-fertilization zebrafish Assay for Body Axis Malformation (AID 2283635);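 on AC50: potency for an increased fraction of larvae scored with body axis malformation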
In short: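 Binary scoring of axis defects at 120 hpf under brightfield, fitted positive versus DMSO. Tropical 5D embryos, chorion removed by pronase at 4 hpf, were singly exposed in sealed, dark plates at 28C from 6 hpf; DMSO 0.64% final.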

SMILES | outcome | AC50
CCCCCOC(=O)COc1cc(N2C(=O)C3=C(CCCC3)C2=O)c(F)cc1Cl | inactive | –
CCSC(=O)N(CC(C)C)CC(C)C | inactive | –
CCCCCCC(C)OC(=O)COc1nc(F)c(Cl)c(N)c1Cl (stereo not given) | inactive | –
CCCN(CCC)c1c([N+](=O)[O-])cc(C(F)(F)F)c(N)c1[N+](=O)[O-] | inactive | –
COC(=O)c1ccccc1C(=O)O | inactive | –
O=C(O)C1(C(=O)Nc2ccc(Cl)cc2Cl)CC1 | – | 10 µM (active)
CCCCOC(=O)C(C)Oc1ccc(Oc2ccc(C(F)(F)F)cn2)cc1 (stereo not given) | inactive | –
CCOC(=O)C(C)Oc1ccc(Oc2cnc3cc(Cl)ccc3n2)cc1 (stereo not given) | inactive | –
CCCOC(=O)NCCCN(C)C | inactive | –
CC(C)(C)[C@@H](O)[C@@H](Cc1ccc(Cl)cc1)n1cncn1 | – | 40.9 µM (active)
COc1c(Cl)ccc(Cl)c1C(=O)O | inactive | –
C=CCOC(Cn1ccnc1)c1ccc(Cl)cc1Cl (stereo not given) | inactive | –
CCCN(CCC)C(=O)SCC | inactive | –
CCCCOCCOCCOCc1cc2c(cc1CCC)OCO2 | – | 25.5 µM (active)
CCCOC(=O)c1ccc(C(=O)OCCC)nc1 | – | 0.968 µM (active)
CCOC(=O)COc1cc(-n2ncc(C(F)(F)F)c(C)c2=O)c(F)cc1Cl | inactive | –
CCOC(=O)NCCOc1ccc(Oc2ccccc2)cc1 | inactive | –
COC(=O)c1ccc(I)cc1S(=O)(=O)NC(=O)Nc1nc(C)nc(OC)n1 | inactive | –
CCCCOC(=O)[C@@H](C)Oc1ccc(Oc2ccc(C(F)(F)F)cn2)cc1 | inactive | –
Cc1nn(C)c(Oc2ccccc2)c1C=NOCc1ccc(C(=O)OC(C)(C)C)cc1 | inactive | –
OB(O)O | inactive | –
CCOC(=O)C(C)Oc1ccc(Oc2nc3ccc(Cl)cc3o2)cc1 (stereo not given) | inactive | –
CCNc1nc(N)nc(Cl)n1 | inactive | –
